Holding throughout (test): DAPPL (digital affinity profiling via proximity ligation, sequencing); 10 mM Tris-HCl pH 7.5, 50 mM NaCl, 1 mM DTT, 4% glycerol, room temperature, 30 min; GST-TFs on glutathione beads, 16-mer random dsDNA library, 0.1% formaldehyde crosslink after washing; high values mean tight binding
Common to all, as to details: protein: recombinant; tags: N-terminal GST; dsDNA, one strand shown

One assay has as its target T1, ERF (Homo sapiens, UniProt P50548 1-548).
T1 sequence: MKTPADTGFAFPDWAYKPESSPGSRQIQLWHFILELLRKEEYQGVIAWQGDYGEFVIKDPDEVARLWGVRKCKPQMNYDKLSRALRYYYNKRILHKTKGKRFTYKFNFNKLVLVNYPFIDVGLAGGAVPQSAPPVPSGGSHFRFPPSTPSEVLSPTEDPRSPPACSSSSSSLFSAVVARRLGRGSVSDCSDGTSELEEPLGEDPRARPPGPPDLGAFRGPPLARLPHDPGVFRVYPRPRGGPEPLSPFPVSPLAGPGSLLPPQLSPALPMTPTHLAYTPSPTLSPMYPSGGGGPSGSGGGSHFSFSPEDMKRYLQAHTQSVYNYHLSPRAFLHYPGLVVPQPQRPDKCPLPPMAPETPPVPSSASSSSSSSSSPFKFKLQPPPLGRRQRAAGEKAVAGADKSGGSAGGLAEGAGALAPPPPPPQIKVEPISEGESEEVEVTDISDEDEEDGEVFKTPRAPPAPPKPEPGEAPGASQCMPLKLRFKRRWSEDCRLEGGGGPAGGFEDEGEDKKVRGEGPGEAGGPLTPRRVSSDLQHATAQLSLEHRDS
The essentials: (§1)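 Pools were built from human transcription factors expressed in yeast as GST fusions, captured on glutathione beads and DNA-barcoded, along with a tag-only sample. Incubation with 200 nmole of a 16-mer random double-stranded DNA library lasted 30 min at room temperature in Tris/NaCl/DTT/glycerol buffer, and was followed by washing, 0.1% formaldehyde crosslinking, proximity ligation, PCR amplification and Illumina NextSeq500 sequencing. Binding signal is the quotient of each hexamer's read frequency for a factor and its frequency for the tag-only sample.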

In another assay the target is T2, ETV3L (Homo sapiens, UniProt Q6ZN32 1-361).
T2 sequence: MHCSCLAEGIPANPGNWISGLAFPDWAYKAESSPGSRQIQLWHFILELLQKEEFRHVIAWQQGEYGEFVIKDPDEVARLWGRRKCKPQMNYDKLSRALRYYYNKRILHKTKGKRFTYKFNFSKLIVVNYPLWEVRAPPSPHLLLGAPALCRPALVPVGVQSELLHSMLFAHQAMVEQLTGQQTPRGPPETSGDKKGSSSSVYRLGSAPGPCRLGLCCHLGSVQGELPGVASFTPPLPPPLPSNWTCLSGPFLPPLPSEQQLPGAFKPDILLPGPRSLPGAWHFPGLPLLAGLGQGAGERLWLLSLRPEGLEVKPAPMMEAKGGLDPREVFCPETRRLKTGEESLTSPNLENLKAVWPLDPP
The essentials:
as §1

The target of the next assay is T3, ETS2 (Homo sapiens, UniProt P15036 1-469).
T3 sequence: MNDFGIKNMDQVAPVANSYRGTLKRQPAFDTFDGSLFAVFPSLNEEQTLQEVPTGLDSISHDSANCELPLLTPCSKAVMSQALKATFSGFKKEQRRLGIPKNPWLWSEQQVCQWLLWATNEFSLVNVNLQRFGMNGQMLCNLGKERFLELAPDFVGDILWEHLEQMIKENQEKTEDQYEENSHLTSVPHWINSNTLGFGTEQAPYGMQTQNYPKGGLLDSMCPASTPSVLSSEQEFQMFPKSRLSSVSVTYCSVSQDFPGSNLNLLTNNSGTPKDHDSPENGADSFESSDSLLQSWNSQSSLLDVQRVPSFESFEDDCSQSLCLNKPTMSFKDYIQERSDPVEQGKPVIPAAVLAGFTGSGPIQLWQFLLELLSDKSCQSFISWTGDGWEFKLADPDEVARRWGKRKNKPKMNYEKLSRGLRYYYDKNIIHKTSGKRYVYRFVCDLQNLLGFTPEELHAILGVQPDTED
The gist of the method:
as §1

Another assay has as its target T4, SPDEF (Homo sapiens, UniProt O95238 1-335).
T4 sequence: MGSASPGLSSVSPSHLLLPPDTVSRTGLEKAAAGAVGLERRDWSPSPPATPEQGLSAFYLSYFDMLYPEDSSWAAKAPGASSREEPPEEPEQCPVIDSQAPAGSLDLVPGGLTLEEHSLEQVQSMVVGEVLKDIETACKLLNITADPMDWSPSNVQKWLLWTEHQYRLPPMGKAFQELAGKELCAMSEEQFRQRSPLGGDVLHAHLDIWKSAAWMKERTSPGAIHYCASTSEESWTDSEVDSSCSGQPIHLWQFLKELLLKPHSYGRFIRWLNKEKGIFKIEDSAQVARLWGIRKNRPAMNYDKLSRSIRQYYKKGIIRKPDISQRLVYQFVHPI
The essentials: as §1

The next assay concerns the target T5, ETV7 (Homo sapiens, UniProt Q9Y603 1-341).
T5 sequence: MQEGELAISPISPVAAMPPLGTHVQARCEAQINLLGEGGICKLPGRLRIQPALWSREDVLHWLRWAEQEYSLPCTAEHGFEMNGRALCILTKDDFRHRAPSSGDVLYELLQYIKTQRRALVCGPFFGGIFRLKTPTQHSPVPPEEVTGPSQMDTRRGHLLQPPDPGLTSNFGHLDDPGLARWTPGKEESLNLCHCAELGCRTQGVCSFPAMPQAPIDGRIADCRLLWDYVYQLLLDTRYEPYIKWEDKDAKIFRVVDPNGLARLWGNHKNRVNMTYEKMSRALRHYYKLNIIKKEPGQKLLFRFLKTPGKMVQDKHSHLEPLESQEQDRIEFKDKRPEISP
The essentials:
as §1

A further assay concerns the target T6, ELF5 (Homo sapiens, UniProt Q9UKW6-2 1-255).
T6 sequence: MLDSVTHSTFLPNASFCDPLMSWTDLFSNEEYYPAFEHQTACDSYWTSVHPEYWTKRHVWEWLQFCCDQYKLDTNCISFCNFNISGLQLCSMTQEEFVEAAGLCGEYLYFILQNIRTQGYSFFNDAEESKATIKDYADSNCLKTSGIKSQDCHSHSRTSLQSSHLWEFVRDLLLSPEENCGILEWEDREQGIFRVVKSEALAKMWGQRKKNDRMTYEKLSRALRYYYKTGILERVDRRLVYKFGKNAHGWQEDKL
The gist of the method: as §1

The target of a further assay is T7, ETV3 (Homo sapiens, UniProt P41162-2 1-143).
T7 sequence: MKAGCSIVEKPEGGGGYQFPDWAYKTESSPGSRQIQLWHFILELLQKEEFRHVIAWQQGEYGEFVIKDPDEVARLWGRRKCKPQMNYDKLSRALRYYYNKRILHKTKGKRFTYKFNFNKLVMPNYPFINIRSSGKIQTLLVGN
The gist of the method:
as §1

In the next assay the target is ETV6 (Homo sapiens, UniProt P41212 1-452). The gist of the method:
as §1

ETV6, sequence (P41212 whole entry): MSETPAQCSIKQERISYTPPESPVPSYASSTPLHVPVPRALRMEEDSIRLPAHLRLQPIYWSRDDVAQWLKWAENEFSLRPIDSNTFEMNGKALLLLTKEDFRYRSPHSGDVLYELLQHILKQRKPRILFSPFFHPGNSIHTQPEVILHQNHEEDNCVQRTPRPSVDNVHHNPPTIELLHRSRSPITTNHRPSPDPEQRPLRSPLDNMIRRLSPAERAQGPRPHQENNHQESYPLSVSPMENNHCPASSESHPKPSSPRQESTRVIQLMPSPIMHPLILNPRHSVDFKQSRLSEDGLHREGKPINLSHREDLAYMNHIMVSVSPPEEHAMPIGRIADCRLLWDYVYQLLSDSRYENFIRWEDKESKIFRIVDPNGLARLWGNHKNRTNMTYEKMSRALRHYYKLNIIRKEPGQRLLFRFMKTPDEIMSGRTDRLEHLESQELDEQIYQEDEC

In the case of CGACTA, the binding signal is 1.31 fold enrichment (6-mer frequency, TF over GST control) in the assay with ERF; 1.52 fold enrichment (6-mer frequency, TF over GST control) with ETV3L; 1.38 fold enrichment (6-mer frequency, TF over GST control) with ETS2; 1.37 fold enrichment (6-mer frequency, TF over GST control) with SPDEF; 1.31 fold enrichment (6-mer frequency, TF over GST control) in the assay with ETV7; 1.34 fold enrichment (6-mer frequency, TF over GST control) with ELF5. Further, the binding signal is 1.21 fold enrichment (6-mer frequency, TF over GST control) with ETV3 and 1.28 fold enrichment (6-mer frequency, TF over GST control) with ETV6.

With TGCAAT, the binding signal was 1.14 fold enrichment (6-mer frequency, TF over GST control) with ERF; 1.12 fold enrichment (6-mer frequency, TF over GST control) in the assay with ETV3L; 1.15 fold enrichment (6-mer frequency, TF over GST control) with ETS2; 1.15 fold enrichment (6-mer frequency, TF over GST control) in the assay with SPDEF; 1.2 fold enrichment (6-mer frequency, TF over GST control) with ETV7; 1.1 fold enrichment (6-mer frequency, TF over GST control) with ELF5. Further, the binding signal is 1.15 fold enrichment (6-mer frequency, TF over GST control) in the assay with ETV3 and 1.17 fold enrichment (6-mer frequency, TF over GST control) with ETV6.

As for TAGGAA, the binding signal is 1.17 fold enrichment (6-mer frequency, TF over GST control) with ERF; 1.15 fold enrichment (6-mer frequency, TF over GST control) in the assay with ETV3L; 1.19 fold enrichment (6-mer frequency, TF over GST control) in the assay with ETS2; 1.11 fold enrichment (6-mer frequency, TF over GST control) with SPDEF; 1.04 fold enrichment (6-mer frequency, TF over GST control) with ETV7; 1.29 fold enrichment (6-mer frequency, TF over GST control) in the assay with ELF5. Besides, the binding signal was 1.22 fold enrichment (6-mer frequency, TF over GST control) in the assay with ETV3 and 1.37 fold enrichment (6-mer frequency, TF over GST control) in the assay with ETV6.

For CTCGCC, the binding signal in the assay with ERF was 1.4 fold enrichment (6-mer frequency, TF over GST control); with ETV3L it was 1.2 fold enrichment (6-mer frequency, TF over GST control); in the assay with ETS2 it was 1.25 fold enrichment (6-mer frequency, TF over GST control); in the assay with SPDEF, 1.07 fold enrichment (6-mer frequency, TF over GST control); in the assay with ETV7, 1.16 fold enrichment (6-mer frequency, TF over GST control); in the assay with ELF5, 1.26 fold enrichment (6-mer frequency, TF over GST control). Besides, the binding signal in the assay with ETV3 was 1.2 fold enrichment (6-mer frequency, TF over GST control); with ETV6, 1.29 fold enrichment (6-mer frequency, TF over GST control).

For the sequence CACACT, the binding signal in the assay with ERF was 1.22 fold enrichment (6-mer frequency, TF over GST control); in the assay with ETV3L it was 1.12 fold enrichment (6-mer frequency, TF over GST control); in the assay with ETS2, 1.14 fold enrichment (6-mer frequency, TF over GST control); with SPDEF it was 1.13 fold enrichment (6-mer frequency, TF over GST control); in the assay with ETV7 it was 1.14 fold enrichment (6-mer frequency, TF over GST control); with ELF5 it was 1.18 fold enrichment (6-mer frequency, TF over GST control). Moreover, the binding signal is 1.18 fold enrichment (6-mer frequency, TF over GST control) with ETV3 and 1.15 fold enrichment (6-mer frequency, TF over GST control) in the assay with ETV6.

As to GGTTCC, the binding signal with ERF was 1.35 fold enrichment (6-mer frequency, TF over GST control); with ETV3L it was 1.46 fold enrichment (6-mer frequency, TF over GST control); with ETS2, 1.59 fold enrichment (6-mer frequency, TF over GST control); with SPDEF, 1.84 fold enrichment (6-mer frequency, TF over GST control); in the assay with ETV7 it was 1.47 fold enrichment (6-mer frequency, TF over GST control); with ELF5, 1.75 fold enrichment (6-mer frequency, TF over GST control). For the same sequence, the binding signal is 1.71 fold enrichment (6-mer frequency, TF over GST control) in the assay with ETV3 and 1.55 fold enrichment (6-mer frequency, TF over GST control) in the assay with ETV6.

On to CCGCGT, for which the binding signal with ERF was 1.08 fold enrichment (6-mer frequency, TF over GST control); with ETV3L, 1.11 fold enrichment (6-mer frequency, TF over GST control); with ETS2, 1.13 fold enrichment (6-mer frequency, TF over GST control); with SPDEF, 1.12 fold enrichment (6-mer frequency, TF over GST control); in the assay with ETV7, 1.21 fold enrichment (6-mer frequency, TF over GST control); with ELF5, 1.27 fold enrichment (6-mer frequency, TF over GST control). In addition, the binding signal is 1.13 fold enrichment (6-mer frequency, TF over GST control) with ETV3 and 1.16 fold enrichment (6-mer frequency, TF over GST control) with ETV6.

These data come from PMC7862700, “An all-to-all approach to the identification of sequence-specific readers for epigenetic DNA modifications on cytosine”.
